The results in this text go back to PubChem BioAssay (NCATS).

“And” between values parts separate entries of the source, which are not always exact repeats. Equal values may be shown once. Records with an inconclusive call do not appear. The source made the active and inactive calls. The call rests on the fitted dose curve; in most records, active means well fitted curve in the direction sought with a large enough effect in the signal ratio, with a control signal flat; inconclusive means small, poorly fitted or top-dose-only effect, or a change in a side signal; inactive means no such curve, though single readings can be large or run the other way; the % refers to the signal ratio.

Chain of Glucocorticoid receptor (Homo sapiens) (P04150 whole entry, looked up): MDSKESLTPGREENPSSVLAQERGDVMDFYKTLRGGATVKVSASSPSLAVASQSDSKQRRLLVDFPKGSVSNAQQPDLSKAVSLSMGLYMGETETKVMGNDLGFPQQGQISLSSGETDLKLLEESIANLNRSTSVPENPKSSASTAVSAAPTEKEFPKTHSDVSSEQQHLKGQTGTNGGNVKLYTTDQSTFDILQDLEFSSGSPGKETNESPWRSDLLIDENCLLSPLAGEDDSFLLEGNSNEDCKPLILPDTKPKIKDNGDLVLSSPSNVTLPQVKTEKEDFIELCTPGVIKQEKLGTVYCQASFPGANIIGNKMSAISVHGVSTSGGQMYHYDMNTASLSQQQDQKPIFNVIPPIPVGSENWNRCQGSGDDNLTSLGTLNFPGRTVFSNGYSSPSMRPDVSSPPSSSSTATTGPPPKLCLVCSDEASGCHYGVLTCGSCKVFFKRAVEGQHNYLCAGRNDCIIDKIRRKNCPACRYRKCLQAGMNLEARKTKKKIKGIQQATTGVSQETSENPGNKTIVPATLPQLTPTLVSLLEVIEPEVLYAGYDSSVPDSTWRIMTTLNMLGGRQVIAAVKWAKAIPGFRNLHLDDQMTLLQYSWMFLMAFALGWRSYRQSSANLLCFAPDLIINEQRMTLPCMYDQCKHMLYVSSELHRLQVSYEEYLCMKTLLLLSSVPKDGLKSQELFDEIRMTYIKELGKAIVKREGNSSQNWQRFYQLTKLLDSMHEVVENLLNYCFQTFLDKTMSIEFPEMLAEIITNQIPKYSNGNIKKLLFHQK

The test addresses Glucocorticoid receptor (Homo sapiens) (UniProt P04150). The test is described as follows: qHTS assay for small molecule agonists of glucocorticoid receptor signaling (AID 588532). The conditions noted are these: HeLa MMTV-bla, beta-lactamase ratio, agonist, 18 h; activation: active compounds read high, percent of dexamethasone control, DMSO zero. The text has this:
NIH Chemical Genomics Center [NCGC] U.S. Environmental Protection Agency [EPA] National Institutes of Environmental Health Sciences [NIEHS] National Toxicology Program [NTP] NCGC Assay Overview The Glucocorticoid receptor (GR), a nuclear receptor subfamily member and its natural ligands includes […] etc. The GR is a validated drug target for inflammation. GR ligands such as dexamethasone are clinically available as anti-inflammatory drugs. Glucocorticoids implicate role in carbohydrate, protein and lipid metabolisms and programmed cell death. They are also a component of many chemotherapy regimens for the treatment of leukemias, lymphomas, and myelomas because of their role in the induction of apoptosis.
NCGC Assay Protocol Summary Using a beta-lactamase reporter-gene under control of glucocorticoid response element (GRE), a cell-based assay [CellSensor MMTV-bla HeLa cell line assay developed by Invitrogen] was used to measure GR ligands signaling. CellSensor MMTV-bla HeLa cells were used with assay medium containing 1% charcoal/dextran treated FBS, 0.1 mM NEAA, 1 mM sodium pyruvate and 25mM HEPES. The assay was performed in clear bottom black Greiner 1536-well plates. Dexamethasone and Mifepristine were used in the screen as agonist and antagonist positive controls respectively. Library compounds were measured for their ability to stimulate the reporter gene activity. Compounds were screened in a titration series in 1536-well format. The fluorescence intensity (405 nm excitation, 460/530 nm emission) was measured using an EnVision plate reader. Data was normalized relative to Dexamethasone control (0.1 uM, 100%), and DMSO only wells (basal, 0%). Concentration-response titration points for each compound were fitted to the Hill equation yielding concentrations of half-maximal stimulation (EC50) and maximal response (efficacy) values. qHTS protocol for GR beta-lactamase assay in agonist mode [Step] [Parameter] [Value] [Description] 1. Reagent; 6 uL; 1500 cells/well 2. Incubation; 37 C for 3-5 hrs 3. Compounds; 23 nL; 0.59 nM to 92 uM 4. Controls (Dexamethasone); 23 nL, - One column with dose response, start 4.6uM, 1:3 dilutions in duplicates - Final concentrations of 0.1 uM and 2 nM in two columns 5. Incubation; 37 C for 18 hrs 6. Detection reagent; 1 uL of CCF4-dye 7. Incubation; RT for 2 hrs 8. Detection; Fluorescence; Envision plate reader
For orientation: qHTS replaces the single test concentration by a dilution series.
As for `C[C@]12CCC(=O)C=C1CC[C@@H]1[C@@H]2C(=O)C[C@@]2(C)[C@H]1CC[C@]2(O)C(=O)CO`, the activation is -0.667% (inactive).
The same measure, in the same setting: under `CC(C)(Oc1ccc(CCNC(=O)c2ccc(Cl)cc2)cc1)C(=O)O` stands -5.13% (inactive).
As to `COc1ccc(CN(CCN(C)C)c2ccccn2)cc1`, the activation is -0.651% (inactive).
Still for that read-out and setting: under `CC(=O)[C@@]1(O)CC[C@H]2[C@@H]3CCC4=CC(=O)CC[C@]4(C)[C@H]3CC[C@@]21C` stands 1.8% (inactive); under `Cc1ccc(S(=O)(=O)NC(=O)NN2CCCCCC2)cc1`, -1.16% (inactive).
Same read-out and setting: under `Nc1ncn([C@@H]2O[C@H](CO)[C@@H](O)[C@H]2O)c(=O)n1` stands -7.09% (inactive) and -13.7% (inactive).
`CCCCNC(=O)NS(=O)(=O)c1ccc(C)cc1`: the activation is -10.2% (inactive).
Still for that read-out and setting: under `COC(=O)[C@H]1[C@H]2C[C@@H]3c4[nH]c5cc(OC)ccc5c4CCN3C[C@H]2C[C@@H](OC(=O)c2cc(OC)c(OC)c(OC)c2)[C@@H]1OC` stands 4.47% (inactive).
Turning to `C[C@]12C=CC(=O)C=C1CC[C@H]1[C@@H]3C[C@@H](O)[C@](O)(C(=O)CO)[C@@]3(C)C[C@H](O)[C@@]12F`, the Potency was 0.112 µM (active).
Regarding `COc1cc(Cc2cnc(N)nc2N)cc(OC)c1OC`, the activation was -1.11% (inactive).
